Screens deposited in PubChem by National Center for Advancing Translational Sciences (NCATS).
A selection: hits, their analogues and other compounds. The true share with any hit is near 10%.
Pf growth 96h: inhibits malaria parasite growth, 96 h; hit rate 6.9% among 320,000; AID 504834; P. falciparum luciferase reporter growth, 96 h; Potency, µM (top dose mostly 28.7 µM), for the others: top-dose activity change, negative = inhibition, actives largely listed as inhibitors; active = well fitted inhibition curve with a large enough effect; inconclusive = small, poorly fitted or top-dose-only effect, or another doubt; inactive = no such curve, though single readings can be large or run the other way; note: potency is the fitted concentration of half-maximal effect; % is set by controls: 0 for no effect and ±100 for the full control effect
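Luminescence readout: decreased luciferase signal marks inhibited growth of reporter-expressing P. falciparum in infected red cells (2% hematocrit, 0.05% parasitemia final), exposed to compound two generations (96 h, 37 C, 5% CO2).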
NS1 inh: blocks influenza NS1 protein function | AID 2326 | hit rate 0.4% among 270,000 | Potency, µM (titrated, usually from 46.1 µM), for the others: at the top dose activity, positive = more growth; note: potency is the fitted concentration of half-maximal effect; actives are rising curves; nearly all actives have a fitted effect of over 50% in size
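Growth recovery, yeast-based: influenza A NS1 expressed in S. cerevisiae causes slow growth, and suppressors are detected by OD600. The parent strain without NS1 is used as positive control.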
SARS PLP yeast: inhibitors of SARS-CoV papain-like protease in yeast. AID 485353. Potency, µM (titrated, usually from 32.9 µM), for inactives: at the top dose activity, positive = growth rescue, most hits filed as activators. S. cerevisiae expressing SARS-CoV PLpro, growth rescue. hit rate 0.19% among 330,000; note: potency is the fitted concentration of half-maximal effect; 0% is about no effect; nearly all actives have a fitted effect of over 55% in size
Pf growth 48h: inhibits P. falciparum growth in the first generation, 48 h | P. falciparum luciferase growth in erythrocytes, 48 h | Potency, µM (doses to about 28.7 µM), for inactives: top-dose activity change, negative = inhibition, actives largely listed as inhibitors | hit rate 5.9% among 310,000 | AID 504832; active = well fitted inhibition curve with a large enough effect; inconclusive = small, poorly fitted or top-dose-only effect, or another doubt; inactive = no such curve, though single readings can be large or run the other way; note: potency is the fitted concentration of half-maximal effect; % is set by controls: 0 for no effect and ±100 for the full control effect
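First compound was added to culture medium, then infected red cells at 0.1% parasitemia and 2% hematocrit (final). After incubation at 37 C under 5% CO2, luciferase detection reagent was dispensed and light output recorded.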
Flu NS1 inh: validation of influenza NS1 protein function inhibitors. shares compounds with NS1 inh. influenza NS1 function cell assay, 15-point titration. activity change, negative = inhibition, % at 32.9 µM. 1,400 tested, under 10 active; note: 0% is about no effect
Flu PR8 replic: influenza virus titer reduction, NS1 project; hit rate 30% among 95; virus titer (log TCID50), log10 TCID50 at 5 µM; MDCK infected influenza A/PR/8/34, virus titer TCID50; hits give low values; shares compounds with NS1 inh; call rule not given here
Starred values were filed as active, the others as inactive; ? = inconclusive; . = not tested or not shown; [ ] = dose if it differs, or a comment. Unless noted, calls come from the whole dose curve.

SMILES | Pf growth 96h | NS1 inh | SARS PLP yeast | Pf growth 48h | Flu NS1 inh | others
O=C(CSc1nnc(C2CC2)n1-c1ccccc1)N1CCNC1=O | 18.0% | . | -2.5%[6.58 µM] | 36.3% | .
CCNC(=O)Cc1ccc(S(=O)(=O)N2CCOCC2)s1 | -61.0% | . | 0.1% | ? | .
O=C1Cc2ccccc2C(=O)N1c1ccc(F)cc1Cl | -8.5% | 18.5% | 0.7% | ? | .
CCOC(=O)N1CCC(NC(=O)c2ccc3c(c2)sc2nc(-c4ccccc4)cn23)CC1 | -19.7% | ? | -8.1% | 1.31µM* | -11.6 | Flu PR8 replic=7.5*
CC(C)Cc1nnc(NC(=O)CCC(=O)N2CC(C)CC(C)C2)s1 (configuration not stated) | ? | -24.9% | -3.2% | 2.7% | .
O=C(O)c1ccc(C(=O)O)c(C(=O)c2ccc(NC(=O)c3ccccc3)cc2)c1 | 0.0% | 2.4% | 0.0% | 3.5% | .
Cc1ccc(C(=O)C(C)Oc2ccc3ccc(=O)oc3c2)cc1 (configuration not stated) | ? | -9.7% | -8.7% | 18.2% | .
C[C@@]1(CO)[C@H](O)CC[C@]2(C)[C@@H]1CC[C@H]1C[C@H]3C[C@]12CC[C@]3(O)COC(=O)CN | . | -5.5% | . | . | .
Cc1cccc(NS(=O)(=O)c2cc(OCC(N)=O)c(C)cc2Cl)c1 | -16.5% | 0.8% | ? | -11.9% | .
COC(=O)Cc1ccc(OC(=O)CCS(=O)(=O)c2ccc(C)cc2)cc1 | -0.2% | . | . | -19.8% | .
CC(=O)c1ccc(N(CC(=O)NC2CCCCC2)C(=O)c2csnn2)cc1 | 4.7% | -4.1% | -2.6% | 12.1% | .
CN(C)CCn1nnnc1SCC1=C(C(=O)O)N2C(=O)[C@@H](NC(=O)Cc3csc(N)n3)[C@H]2SC1 | 13.4% | . | . | 11.3% | .
COC(=O)[C@@H]1CC[C@H](C)[C@@H](c2ccc(C)cc2)N1C(=O)c1ccc(/C=N/OC[C@@H](O)[C@H]2O[C@@H]3OC(C)(C)O[C@@H]3[C@H]2O)cc1 | ? | -65.2% | -3.8% | ? | .
C/C(=N\Nc1nc2ccc(Cl)cc2o1)c1ccccc1 | -20.8% | 8.91µM* | -1.8% | 2.3% | ?
Cc1nc2nc(C)c(CCC(=O)NCc3ccc4c(c3)OCO4)c(C)n2n1 | 81.8% | 0.8% | 1.8% | -16.5% | .
O=C(Cc1ccc(S(=O)(=O)N2CCCCC2)cc1)NCc1ccc(Cl)cc1 | -47.3% | . | -2.5% | ? | .
O=C(/C=C/c1ccccc1)CC(O)(c1ccccc1)C(F)(F)F (configuration not stated) | ? | -205.1% | -32.7% | . | .
CCCCCCCN1C/C=C\C(c2ccc(OC)cc2)N(Cc2ccc(F)cc2)C(=O)[C@H]1Cc1ccccc1 (some centres not stated) | ? | ? | -0.3% | ? | -27.3
CC1CCCCN1c1nnc(NC(=O)c2cc(-c3ccc(Br)cc3)on2)s1 (configuration not stated) | -21.1% | 28.0% | 2.4% | 3.1% | .
O=C(Nc1nnc(S(=O)(=O)N2CCN(c3ccc(F)cc3)CC2)s1)c1ccccc1 | 106.0% | 2.24µM* | 12.7% | 40.8% | -20.8
Cc1cc(-c2ccccc2)c2c(=O)[nH][nH]c2n1 | 9.4% | 10µM* | ? | 4.6% | ?
Cc1cccc(NC(=O)NCc2ccc3c(c2)cc(C)n3C)c1 | 10.4µM* | 11.2µM* | -15.0% | ? | 12.7
CC(Oc1cc2oc(=O)c3c(c2cc1Cl)CCCC3)C(=O)NCCN1CCOCC1 (configuration not stated) | 1.6% | 6.8% | 0.6% | 4.2% | .
CC(C)CC(=O)Nc1nnn(C)n1 | ? | 10µM* | 9.5% | 16.7% | 14.8
O=C(Nc1ccc(NS(=O)(=O)c2ccc([N+](=O)[O-])cc2)cc1)c1ccco1 | ? | 3.6% | -1.8% | ? | .
SMILES | Pf growth 96h | NS1 inh | SARS PLP yeast | Pf growth 48h | Flu NS1 inh | others
Cc1cnc(C(=O)OCC(=O)NC(=O)NC(C)C)cn1 | 20.2% | 1.41µM* | -0.7% | -8.1% | -3.3
S=C1c2ccccc2CN1c1ccccc1 | 79.6% | ? | 8.0% | 77.5% | 1.3
Cc1ccc2nc(-c3cccc(S(=O)(=O)N4CCCC4)c3)cn2c1 | 30.1% | ? | 1.2% | 45.4% | 2.2
COc1ccc(/C=N/NC(=O)c2cc(-c3ccc(C)cc3C)nc3ccccc23)cc1COC(C)=O | -7.2% | 10µM* | 1.2% | -7.6% | 5.6
COc1cc(/C=C/C(=O)NC(=O)c2ccccc2O)ccc1O | -7.1% | -5.2% | 1.3% | ? | .
O=[N+]([O-])c1ccc(N(c2ccccc2)c2ccccc2)cc1 | ? | ? | -27.5% | ? | ?
CN(C)c1oc(-c2ccc(OCc3ccc(Cl)cc3)cc2)nc1C#N | ? | 10µM* | -1.2% | 10.9% | -3.3
c1ccc(OCCN2CCN(C(c3ccccc3)c3ccccc3)CC2)cc1 | 0.6% | 13.3% | 7.2% | ? | .
CN(c1ccccc1)S(=O)(=O)c1cccc(C(=O)Nc2ccc(N3CCOCC3)cc2)c1 | ? | . | -0.2% | ? | .
CCOC(=O)N1CCN(C(=O)CCC(=O)N2CCOc3ccc(C)cc32)CC1 | ? | 5.62µM* | 6.6% | ? | -6.8
Cc1cc(S(=O)(=O)N2CCCC2)ccc1OCC(=O)NCc1ccco1 | . | -6.1% | 3.8% | -18.8% | .
c1cc2c(cc1Nc1nc(-c3ccc4c(c3)OCO4)cs1)OCCO2 | -5.9% | 7.08µM* | 1.2% | -64.6% | -12.5
COc1cc(/C=c2\s/c(=C\C(=O)C(C)(C)C)[nH]c2=O)cc(OC)c1OC | ? | 1.0% | 0.3% | ? | .
CN(CC(=O)Nc1ccc(F)c(F)c1F)C(=O)c1ccc(-n2cncn2)c([N+](=O)[O-])c1 | 3.5% | . | -3.5% | -8.4% | .
Cc1c(OC(C)C(=O)N[C@H](C(=O)O)c2ccccc2)ccc2c3c(c(=O)oc12)CCCC3 (some centres not stated) | ? | 10µM* | -3.5% | ? | -5.4
CC(C)(C)N(Cc1ccccc1)C(=O)CCc1ccccc1 | 13.1µM* | ? | -0.7% | ? | -32.6
CCOc1ccccc1NC(=O)CCc1c(C)nn(-c2ccc(N3CCCCC3)nn2)c1C | ? | -15.2% | -4.5% | ? | .
COc1ccc(/C=C/C(=O)Nc2cc(C(F)(F)F)ccc2Cl)cc1OC | 73.9% | 9.0% | -4.5% | ? | .
Cc1ccc(S(=O)(=O)N(C)C)cc1[N+](=O)[O-] | 47.6% | 2.7% | 1.0% | 50.6% | .
O=C1C(c2ccncc2)=C(O)c2ccccc21 | -6.6% | 0.251µM* | -1.4% | 132.5% | -3.2
COc1ccc(-c2cn[nH]c2-c2ccc(OCc3ccc([N+](=O)[O-])cc3)cc2O)cc1OC | 9.28µM* | ? | 5.8% | 10.4µM* | -14.4
CCCC(=O)Nc1cccc2c1CCCC2 | ? | 5.62µM* | -2.1% | 12.3% | 12.0
